Unmarked numbers belong to inactive results. How the calls were made is not given here.
Target: Pantothenate synthetase (Mycobacterium tuberculosis (strain ATCC 25618 / H37Rv)) (UniProt P9WIL5)
Experiment: Coupled enzyme confirmation of inhibitors against recombinant Mtb PanC (AID 375);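 further: 0% = full reaction with vehicle and 100% = no enzyme background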
Settings: coupled enzyme assay; at 10 µM, active compounds read high

Pantothenate synthetase (Mycobacterium tuberculosis (strain ATCC 25618 / H37Rv)), sequence (P9WIL5 whole entry, looked up): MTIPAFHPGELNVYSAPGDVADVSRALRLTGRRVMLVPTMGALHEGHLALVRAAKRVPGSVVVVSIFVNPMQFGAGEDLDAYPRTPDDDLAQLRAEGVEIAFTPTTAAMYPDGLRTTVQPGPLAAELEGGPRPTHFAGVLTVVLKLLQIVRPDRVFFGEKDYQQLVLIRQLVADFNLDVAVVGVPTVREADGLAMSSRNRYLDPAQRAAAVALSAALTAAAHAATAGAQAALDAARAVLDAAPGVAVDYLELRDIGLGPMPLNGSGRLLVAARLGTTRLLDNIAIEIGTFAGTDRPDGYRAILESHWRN

| Structure (SMILES) | inhibition |
| --- | --- |
| CCOC(=O)c1ccccc1NC(=O)c1cccnc1 | 0% |
| COC(=O)c1c(N)sc(C(=O)N2CCOCC2)c1C | 0% |
| O=C(CN1CCCN(S(=O)(=O)c2ccc(F)cc2)CC1)Nc1ccccc1Br | 5% |
| CC(C)[N+]1(C)[C@@H]2CC[C@H]1CC(OC(=O)C(CO)c1ccccc1)C2 (stereo partly specified) | 0% |
| CCCOc1ccc(C2C(C(=O)c3ccc(C)o3)=C(O)C(=O)N2Cc2cccnc2)cc1 (stereo unspecified) | 10% |
| COc1ccc(C(=O)NCc2ccccc2OC)cc1 | 0% |
